Compound activity as filed in PubChem BioAssay.
HIF act: HIF pathway transcriptional activators, primary screen, cell-based, U2OS HRE-luciferase, luminescence. activation, % at 7.5 µM (by protocol). hit rate 0.32% among 300,000. U2OS HRE-luciferase reporter; normalized: DMSO 0%, desferrioxamine 100%;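 active = mean activation of at least 10% of the iron chelator positive control signal, with at least half of replicates also reaching 10%; inconclusive = mean and replicate majority disagree about reaching 10%; inactive = mean and most replicates under 10%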
ALR inh: inhibitors of human ALR sulfhydryl oxidase, primary screen, biochemical, H2O2 detection, HRP-luminol luminescence, single point; AID 485317, 2010; hit rate 3.8% among 290,000; inhibition, % (concentration not given with the values); FAD-linked sulfhydryl oxidase ALR (Homo sapiens), P55789; purified ALR, DTT oxidation;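 active = mean replicate inhibition above about 79%, with every replicate also reaching it, limit read from the data; inconclusive = only one of the two criteria met; inactive = mean below limit and not every replicate reaching it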
Target sequence (P55789 whole entry, looked up): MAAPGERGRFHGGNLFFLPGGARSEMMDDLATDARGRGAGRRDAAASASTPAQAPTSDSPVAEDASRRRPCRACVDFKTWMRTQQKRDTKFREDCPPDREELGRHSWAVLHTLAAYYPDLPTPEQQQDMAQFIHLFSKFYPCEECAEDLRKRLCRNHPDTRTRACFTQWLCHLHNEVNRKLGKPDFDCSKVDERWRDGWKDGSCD
AI-2 QS modul: Vibrio harveyi AI-2 quorum sensing modulators, primary screen, JMH597 strain, luminescence/OD600 ratio. Vibrio harveyi JMH597 AI-2 luminescence/OD600 ratio, 9 h; active compounds read low; strain lacks LuxN and CqsS sensors; 0 = neutral-control median. activity change, % at 7.5 µM. hit rate 0.4% among 300,000. AID 2094, 2009; in the data active = activity change below about -75%, passing the limit was not always enough; inconclusive = no clear call, values can overlap the other calls;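 also: luminescence divided by OD600 gain over 9 h not by final OD600 alone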
SUMO Mot1 rescue: yeast Mot1-301 growth rescue at high temperature, primary screen, SUMOylation pathway inhibitor project, S. cerevisiae, ATP luminescence, 38.5C; hit rate 1% among 320,000; growth rescue, % at 18.8 µM; S. cerevisiae Mot1-301 growth rescue; percent above DMSO median, 100 means doubled; AID 2716, 2010;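 active = every valid replicate shows activation above 250% relative to neutral control wells; inactive = the rest, any valid replicate at or below 250%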;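 also: OY570 slx delta 5 strain wells were the positive control but not used for scaling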
The depositor's hits bear a star; ? = inconclusive; / = no result shown. Shown are actives, neighbours in structure and some others; about 4.8% of the full set was active somewhere.

SMILES	HIF act	ALR inh	AI-2 QS modul	SUMO Mot1 rescue
O=C(NCc1ccco1)c1ccc(COc2ccccc2Cl)cc1	0	99*	23	-19
O=C(CSC1=NC(=O)C(c2ccccc2)C(=O)N1)Nc1ccccc1[N+](=O)[O-] (stereo unspecified)	0	95*	9	2
O=C1CC(c2ccc(F)cc2)CC(O)=C1C=NCCN1CCNCC1 (stereo unspecified)	-25	-5	11	301*
CC(C)CC(=O)N1CCN(C(=O)c2ccc(-c3ccccc3)cc2)CC1	1	-4	13	-8
C[C@@H]1CCCCCCCCC(=O)OCCN1C(=O)OC(C)(C)C	/	1	/	-18
COc1cc(C[C@@H](C)[C@@H](C)Cc2ccc(O)c(OC)c2)ccc1O	/	50	/	20
CCc1c(O)nc(SCC(=O)Nc2nc3ccccc3s2)n(-c2ccccc2)c1=O	1	96*	10	-5
CCOC(=O)C1=C(C)N(C)C(=O)NC1c1c(O)ccc2ccccc12 (stereo unspecified)	0	-18	20	-7
O=C(/C=C/c1cccc(O)c1)c1cccnc1	0	2	0	15
Cc1cc(NS(=O)(=O)c2ccc(NC(=O)Nc3cccc(Cl)c3)cc2)no1	-1	98*	-59	0
Cc1ccc(C(=O)NCC(=O)OC(C)C(=O)Nc2ccc(N3CCOCC3)cc2)s1 (stereo unspecified)	0	93*	6	-3
O=C(COC(=O)C12CC3CC(CC(O)(C3)C1)C2)Nc1ccc(Cl)c(S(=O)(=O)N2CCOCC2)c1	/	-8	/	9
CCN(CC)c1ccc(/C=N/NC(=O)c2c(Cl)cnn2C)c(O)c1	15*	99*	-15	-19
CC(C)(C)c1ccc(C(=O)Cn2cnnc2C#N)cc1	1	-3	46	226
CC1CSC(N(C(=O)c2ccc(S(C)(=O)=O)cc2)c2ccc(Cl)cc2)=N1 (stereo unspecified)	1	0	31	8
C=CC[C@@H](CC(=O)N[C@H](CO)Cc1ccccc1)C(=O)N[C@@H](COC(=O)[C@@H](CC=C)CC(=O)OC(C)(C)C)Cc1ccccc1	/	-1	/	-13
CC(C)C(C)NC(=O)CN1C(=O)NC2(CCc3ccccc32)C1=O (stereo unspecified)	0	1	16	-2
CC(=O)Nc1c(-c2ccccc2)c2cc(Br)ccc2[nH]c1=O	0	/	4	-7
Cc1cc(C)cc(NC(=O)COC(=O)COc2ccc(N(C)S(=O)(=O)c3cccs3)cc2)c1	/	9	/	-15
CCOc1nc(Oc2cccc(C(=O)O)c2)nc(Oc2cccc(C(=O)O)c2)n1	/	97*	9	3
CCOC(=O)Nc1sc2c(c1C(=O)OCC)CCC2	0	10	8	12
CCN(CCNC(=O)C1CCN(S(C)(=O)=O)CC1)c1ccccc1	/	99*	22	-1
CC(C)CC1NC(=O)c2ccccc2-n2c1nc1ccc(Cl)cc1c2=O (stereo unspecified)	/	-7	/	28
O=C(CCl)Oc1ccc2occ(C(=O)c3cccs3)c2c1	3	97*	44	-6
O=C(CSc1nc(=O)n2cc(Cl)ccc2n1)Nc1ccc2c(c1)OCCO2	-5	99*	26	7
SMILES	HIF act	ALR inh	AI-2 QS modul	SUMO Mot1 rescue
Cc1ccc(NC(=O)CSc2ncc3ccccn23)cc1C	1	99*	-6	45
O=C(NNc1ccc(-c2csnn2)cc1)c1cc(Cl)cc(Cl)c1	-1	43	-14	283*
Cc1ccc(NC(=O)/C(=C\c2cccs2)NC(=O)c2ccccc2)cc1	0	-1	41	46
CCN(CC)S(=O)(=O)c1ccc(NC(=O)COC(=O)c2ccc(-n3nc(C)cc3C)cc2)cc1	/	-3	/	-10
CCOc1ccc2nc(SC3CC(=O)N(c4ccccc4)C3=O)sc2c1 (stereo unspecified)	1	6	-2	32
O=C(CSC1=NC(=O)C(c2ccccc2)C(=O)N1)Nc1ccccc1Cl (stereo unspecified)	-1	99*	16	-1
O=C(COc1ccccc1)NNC(=S)NC(=O)c1ccccc1	-1	/	13	/
CC(OC(=O)COc1ccccc1[N+](=O)[O-])C(=O)Nc1ccc(N2CCOCC2)cc1 (stereo unspecified)	1	76*	-12	/
CCCN(CCC)c1ccc(/C=N/NC(=O)CN2CCOCC2)cc1	0	99*	27	-19
Cc1occc1C(=O)N1CCCC(Nc2ccc(F)cc2)C1 (stereo unspecified)	0	98*	19	-2
COc1cccc(-c2nc(C(=O)NCC3CCCO3)cc3c2[nH]c2ccccc23)c1 (stereo unspecified)	0	1	3	241
O=C(Nc1ccc2c(c1)OCO2)O[C@@H]1C[C@H]2CCCC(=O)N3CC[C@@H](C1)[C@@H]23	1	/	8	2
COc1ccc(/C=N/N2CCN(C)CC2)cc1O	0	99*	9	-5
